# Assay results taken from PubChem BioAssay (NCI).
# Compounds without any hit were thinned out: in the full panel of roughly 79,000, 15% have a hit. A number with no mark means an inactive call. The source made the active and inactive calls. No stated cut-off is given here; in the data, active means growth inhibition above about 70%; inactive means the rest.
# Test: NCI Yeast Anticancer Drug Screen. Data for the mlh1 rad18 strain (AID 175)
# Conditions: S. cerevisiae mlh1 rad18 strain growth inhibition; at 50.0 µM; active compounds read high
# How it was run: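 Compound-treated yeast growth, normalised to vehicle controls. Strain bears defined DNA repair mutations.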
row,Compound,growth inhibition
1,CCN(Cc1ccc(C(=O)OC)cc1)c1cccc(NC(C)=O)c1,34%
2,c1ccc(-c2cccc(-c3cccc(-c4ccccc4)c3)c2)cc1,-6.65%
3,Cc1cc(C)c(N=Nc2cc(C)c(N)cc2N)c(S(=O)(=O)O)c1,10.8%
4,CNNCCCC(=O)NC(C)C,7.85%
5,COc1c2ccoc2nc2c(O)c3c(c(CC=C(C)C)c12)OCO3,-2.95%
6,N#CC(C#N)=CNc1ccccc1,4.6%
7,Cc1nccn1C(C)c1ccccc1 (stereo not given),-25.4%
8,CC1=NNC(=O)C1(C)C,4.55%
9,CCOC(=O)NC(C)(C)CN(CCO)C(=O)OCC,-8.7%
10,CCCC1(CCC)CNC(=O)NC1,-10.8%
11,CCCCOC(=O)c1cccc(C(=O)OCCCC)n1,-22.8%
12,CC(C)NC(=O)OCCN=c1c2ccccc2ccc2ccccc12,38.9%
13,C(=C\c1ccc(/C=C/c2ccccc2)nn1)/c1ccccc1,-2.1%
14,COc1ccc(/C=C/C(=O)c2sc(N)nc2C)cc1,13.6%
15,CC(=O)NCc1cccc[n+]1[O-],-7.2%
16,C[C@@H]1CC[C@@H](C)[C@](C)(CCc2ccoc2)C/C=C\C=C/1C(=O)O,78.2% (active)
17,Cc1ccccc1C(c1ccccc1)C(CO)CO (stereo not given),-17.4%
18,CCN(CC)c1cccc(C(=O)OCCNCC(C)C)c1,10.8%
19,CC(=O)NCCSSCCCCS(=O)O,-5.35%
20,CC(C)C1=CC23CCC4C(C)(C(=O)O)CCCC4(C)C2CC1C1C(=O)N(c2ccccc2)C(=O)C13 (stereo not given),8.65%
21,CCC[N+](CCC)=c1ccc2nc3c(C)cc(N(CC)CC)cc3sc-2c1,-39.2%
22,O=C(O)CCN1CCSC1=O,1.8%
23,COC(=O)c1ccc(/C=C/c2cc(O)ccc2O)cc1,75% (active)
24,OC1(c2ccccc2)CCCN(Cc2ccccc2)C1 (stereo not given),15.8%
25,CC1CCCC2(CC[N+](C)(CCC[N+](C)(C)C)CC2)C1 (stereo not given),-1.7%
